Screening results as filed in PubChem BioAssay.
Peg3 promoter: inhibitors of Peg3 promoter; 360,000 compounds, 1.7% hits; inhibition, % at 20 µM; HeLa PEG-Prom luciferase reporter, luminescence, overnight;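 active = inhibition of at least 50% at 20 µM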
CF NFkB block: inhibitors of cystic fibrosis induced NF-kB; KKLEB NF-kB-GFP reporter, PAF-induced, GFP fluorescence overnight; inhibition, % at 5 µM; 360,000 compounds, 0.86% hits; AID 588850;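 active = at least 50% inhibition at 5 µM, scaled per plate between neutral and stimulator controls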;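 also: PAF is a Pseudomonas aeruginosa culture filtrate used as stimulus; plate controls were PAF-stimulated DMSO wells for no effect and unstimulated DMSO wells for full effect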
TROY signal inh: inhibitors of TROY-dependent NF-kB signaling; 360,000 compounds, 0.98% hits; inhibition, % at 10 µM; Q293 LMP1-TROYcd NF-kB luciferase reporter, 4 h;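 active = compounds whose plate-normalised and pattern-corrected inhibition of the luciferase reporter signal at the single screening dose is 50% or more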
KKLEB tox: reduces viability of KKLEB cystic fibrosis airway cells. AID 602141. activity change (cytotoxicity), % at 5 µM. KKLEB CF airway cells viability, ATPlite luminescence, overnight; stronger effect = lower value; cells stimulated with P. aeruginosa culture filtrate. 360,000 compounds, 0.36% hits;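 active = corrected activity change at or below -50% at 5 µM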
TWEAK Fn14 block: TWEAK-Fn14 signaling inhibition; TWEAK-stimulated Fn14 reporter cells, luciferase luminescence, 8 h; inhibition, % at 10 µM; 360,000 compounds, 2% hits; AID 1159606; in the data active = inhibition above about 50%
HIF-2a block: inhibitors of HIF-2a. 786-0 RCC cells HIF-2a reporter, luciferase luminescence, overnight. inhibition, % at 18.8 µM. 360,000 compounds, 0.72% hits. AID 624352;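 active = inhibition of the luminescence signal of 40% or more relative to plate controls, in a single-dose primary screen at 18.75 µM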
* hit, by the source's call; . = no result given. A selection: hits, their analogues and other compounds. The true share with any hit is near 4%.

SMILES	Peg3 promoter	CF NFkB block	TROY signal inh	KKLEB tox	TWEAK Fn14 block	HIF-2a block
CCS(=O)(=O)c1nc(S(=O)(=O)c2ccc(Cl)cc2)c(N2CCC(C(N)=O)CC2)s1	-4.8	15.0	-7.0	-5.4	4.3	6.7
Cc1cc2oc(=O)cc(-c3ccccc3)c2c(C)c1-c1ccc(O)cc1	-24.4	42.5	53.5*	-14.1	-32.2	16.2
CCC1Nc2ncnc(N3CCN(c4ccccc4)CC3)c2N(Cc2ccc(Br)cc2)C1=O (stereo not drawn)	25.1	12.5	-8.3	-10.3	8.9	15.6
COCCNC(=O)C1(C)CCCN(C(=O)c2ccccc2OC)C1 (stereo not drawn)	6.9	-35.4	-8.8	4.5	-24.1	13.2
NNC(=S)NC1CC2CC1C1C=CCC21 (stereo not drawn)	10.1	6.1	70.0*	-12.5	77.5*	6.2
Cc1ccc(-c2nn(-c3ccccc3)cc2NC(=O)CCl)cc1	105.1*	25.2	-41.4	-34.5	-5.4	-76.3
CC(C)(C)C1CCc2c(sc(NC(=O)CSc3ncn[nH]3)c2C#N)C1 (stereo not drawn)	-6.6	44.2	-17.5	-23.4	17.7	27.0
Cc1nnnn1/C(=C\c1ccccc1)C(=O)OCC(=O)NC(C)(C)C	-22.2	11.4	21.2	-10.5	50.1*	25.0
Cc1ccc(NC(=O)CCN2C(=O)CSC2=O)c(C)c1	-8.8	8.9	.	-7.0	73.9*	-18.6
O=C(N/N=C/c1ccc2ncccc2c1)c1ccco1	3.5	7.7	50.9*	-9.6	69.8*	15.5
Cc1cccc(C)c1NC(=O)CSc1nc(C)c(CC(=O)c2ccc(Br)cc2)c(C)c1C#N	60.0*	1.5	17.1	-1.9	-46.7	13.0
Cc1ccc2c(c1)c(-c1csc(N)n1)c(C)n2C	-3.1	-6.8	-2.1	-4.8	22.1	-1.2
CCNc1nc(NCC)nc(N(C#N)C(C)C)n1	-2.8	36.0	-7.1	-10.9	76.1*	-5.4
O=C(NNc1ccc(O)cc1)c1ccc(Br)cc1	2.9	-5.2	-12.5	5.1	-31.6	-1.2
O=C(N=Nc1c(O)[nH]c2ccc([N+](=O)[O-])cc12)c1ccccc1Cl	-43.1	-37.6	-20.5	-3.1	-16.4	-81.9
O=S(Cc1ccc(Br)cc1)Cc1nnc(SCc2c(F)cccc2Cl)n1-c1ccccc1 (stereo not drawn)	8.1	11.5	22.4	2.8	48.5	20.0
COc1ccc(/C=C(\C#N)C(=O)N2CCOCC2)cc1Br	1.9	3.0	-10.1	-8.6	-0.7	8.1
Cc1ccc(NC(=O)C2CC(=O)N(Cc3ccccc3)C2)cc1S(=O)(=O)N1CCCCCC1 (stereo not drawn)	33.1	-0.4	60.6*	0.9	87.8*	30.0
CCOC(=O)CSC1=NC(=O)/C(=C/c2ccc(OC)cc2)S1	101.9*	34.3	-74.5	-29.0	-8.2	74.1*
Cc1ccc(-c2cc3onc(-c4ccccc4)c3c(=O)n2C)cc1	-4.5	-1.9	88.6*	-31.9	102.0*	17.6
CCOC(=O)N1CCN(C(=O)CSc2ccc(-c3ccc(OC)c(OC)c3)nn2)CC1	-7.2	-3.4	-9.8	-2.4	-6.5	-7.3
O=C1C(C=NCc2ccncc2)=C(O)c2ccccc21	-33.8	-4.9	-2.2	-6.2	21.5	-14.0
CC1=C(C(=O)Nc2ccccc2)C(c2ccc(C)o2)n2ncnc2N1 (stereo not drawn)	13.3	1.2	.	-0.4	82.9*	10.1
CCC1(c2ccccc2)NC(=O)N(CC(=O)NCCN2C(=O)S/C(=C\c3cccnc3)C2=O)C1=O (stereo not drawn)	-1.0	-13.9	-12.1	27.7	-7.7	8.9
Cc1cc(C)n(CC(O)Cn2c3ccccc3c3ccccc32)n1 (stereo not drawn)	8.5	-10.1	11.9	-1.9	-12.1	1.2
O=C(NC1(C(=O)O)CCCC1)c1ccccc1	-2.1	8.2	1.1	2.5	8.1	14.5
O=c1c2c3c(sc2ncn1/N=C/c1ccc([N+](=O)[O-])o1)CCCC3	9.1	-0.1	12.9	-1.1	63.7*	1.8
CCCn1c(=S)[nH]c2cc(C(=O)N3CCCC(C(=O)OCC)C3)ccc2c1=O (stereo not drawn)	24.0	-3.4	15.8	-5.8	54.8*	14.7
COc1cc(N/N=C/c2ccc(N(C)C)cc2)ncn1	-6.0	-0.6	43.3	-46.2	59.6*	-42.6
O=C(Nc1ccccc1Cc1ccccc1)c1ccccc1NS(=O)(=O)c1ccc(Cl)s1	35.2	62.9*	68.5*	-49.4	57.5*	14.0
